PubChem BioAssay AID588689 (Southern Research Specialized Biocontainment Screening …, 2011)
About 1,000 (0.29%) of roughly 340,000 compounds were called active. A selection follows. Potency and affinity values are given separately. A number with no mark means an inactive call. Rule as the data show it: inconclusive = inhibition above about 29% without an active follow-up result; inactive = below that.

Molecular target: Genome polyprotein (Dengue virus type 2 (strain 16681-PDK53)) (UniProt P29991)
Assay: flavivirus cap methylation enzyme inhibition – biochemical, confirmation dose response, primary screen (AID 588689)
Conditions: Dengue-2 NS5 methyltransferase capping enzyme assay, at 25 µM, active compounds read high

Row | SMILES | inhibition
1 | O=C1N/C(=C/c2cccn2-c2ccc(F)cc2)C(=O)N1Cc1ccccc1 | -0.68%
2 | O=C(CN1CCN(c2ccc(F)cc2)CC1)c1ccc2c(c1)OCO2 | -2.07%
3 | CC(=O)OC1C([N+]2(C)CCCCC2)C[C@H]2C3CC[C@H]4C[C@H](OC(C)=O)C([N+]5(C)CCCCC5)CC4(C)[C@H]3CCC12C (stereo partly drawn) | -1.47%
4 | Cn1c(SCc2ccccc2)nccc1=O | 1.94%
5 | O=C1C(SCCO)=C(SCCO)C(=O)c2ccccc21 | -3.66%
6 | COc1ccc(Nc2ncnc3sc(-c4ccccc4)cc23)cc1 | -5.46%
7 | O=C(NN1C(=O)/C(=C/c2cccs2)SC1=S)c1ccncc1 | -4.6%
8 | O=C(NN1C(=O)/C(=C/c2cccs2)SC1=S)c1ccccc1 | -1.93%
9 | Cc1ccc(S(=O)(=O)NN2C(=O)/C(=C/c3ccccn3)SC2=S)cc1 | 14%
10 | CCN1C(=O)/C(=C/c2cccs2)S/C1=N\S(=O)(=O)c1ccc(C)cc1 | -2.56%
11 | Cc1cc(C)cc(OCC(=O)N/N=C/c2ccccn2)c1 | 6.27%
12 | COc1cc2c(cc1OC)C(c1cccs1)N(C(=S)NC(C)C)CC2 (stereo not drawn) | -5.35%
13 | Cc1ccc(-c2nnn(CC(=O)N(Cc3ccccc3)C(C(=O)NC(C)(C)C)c3ccncc3)n2)o1 (stereo not drawn) | -0.68%
14 | Cc1cccc(C)c1OCC(O)Cn1c2ccccc2c2ccccc21 (stereo not drawn) | -10.5%
15 | CCCc1c(C)c2ccccc2[nH]c1=O | -1.65%
16 | Cc1ccc(C(=O)O)cc1NS(=O)(=O)c1ccc2c(c1)oc(=O)n2C | -6.53%
17 | Cc1cc(C)cc(N2C(=O)C=CC2=O)c1 | -24.7%
18 | O=C(O)c1cccc(N2C(=O)C3CC=CCC3C2=O)c1 (stereo not drawn) | -1.37%
19 | O=C(O)c1cc(C(=O)O)cc(N2C(=O)CSC2=S)c1 | -4.42%
20 | O=C(O)c1cccc(N2C(=O)c3ccc4c5c(ccc(c35)C2=O)C(=O)N(c2cccc(C(=O)O)c2)C4=O)c1 | 16.5%
21 | N/C(=N\OC(=O)Oc1ccccc1)c1ccc(Cl)cc1 | 2.93%
22 | COc1ccc(CNC(=O)c2cc(=O)c3cc(C)cc(C)c3o2)cc1 | -5.29%
23 | O=[N+]([O-])c1ccc(SCc2c(F)cccc2Cl)nc1 | -6.18%
24 | O=C(O)/C=C/C(=O)Nc1ccc(-c2ccccc2)cc1 | -12.6%

Row | SMILES | inhibition
25 | O=C(O)/C=C/C(=O)Nc1ccc(C(=O)c2ccccc2)cc1 | -4.59%
26 | CC(C)CN(C(=O)CCCSc1nc2ccccc2[nH]1)c1c(N)n(Cc2ccccc2)c(=O)[nH]c1=O | 2.91%
27 | CCC1(C)Cc2c(sc3[nH]c(=S)[nH]c(=S)c23)CO1 (stereo not drawn) | -4.57%
28 | CC1(C)Cc2c(sc3[nH]c(=S)[nH]c(=O)c23)CO1 | -1.64%
29 | O=S(=O)(/N=C(\Nc1ccc(F)cc1)C(F)(F)F)c1ccccc1 | 3.78%
30 | COc1ccc(C(=O)C(C)Oc2cccc(NC(=O)c3cccc([N+](=O)[O-])c3)c2)cc1 (stereo not drawn) | 3.25%
31 | Cc1ccccc1N=Nc1ccc(O)c2ncccc12 | -2.17%
32 | NS(=O)(=O)c1ccc(N=Nc2ccc(O)c3ncccc23)cc1 | 13.7%
33 | CCN(CC)c1nc2ccccc2n(Cc2cccc(OC)c2)c1=O | -2.37%
34 | Cc1ccc(S(=O)(=O)N2CCC[C@H]2C(=O)OCC(=O)c2ccc3c(c2)NC(=O)CO3)cc1 | -4.71%
35 | CC(=O)Nc1ccccc1NC(=O)COc1cccc2ccccc12 | -2.63%
36 | O=C(COc1ccccc1[N+](=O)[O-])Nc1cc(Cl)ccc1C(=O)O | 0%
37 | O=C(COc1ccccc1C(=O)O)Nc1cccc2ccccc12 | 1.47%
38 | O=C(Cc1cccc2ccccc12)Nc1cc(Cl)ccc1C(=O)O | -1.36%
39 | COc1cc(C(C(=O)NC2CCCC2)N(CCO)C(=O)Cn2nnc(-c3ccc(C)o3)n2)ccc1O (stereo not drawn) | 0.83%
40 | COc1ccc(CCNC(=O)CN(c2cc(OC)ccc2OC)S(=O)(=O)c2ccccc2)cc1 | -15.3%
41 | N#CC1(c2ccccc2)CCC(=NNS(=O)(=O)c2ccccc2)CC1 (stereo not drawn) | -6.67%
42 | CCn1c(SCC(=O)NC2CCCCC2)nnc1-c1cccs1 | -2.08%
43 | Cc1[nH]n(-c2ccccc2)c(=O)c1C(C[N+](=O)[O-])c1ccc(Cl)cc1 (stereo not drawn) | 4.51%
44 | Cc1[nH]n(-c2ccccc2)c(=O)c1C(C[N+](=O)[O-])c1ccc(Br)cc1 (stereo not drawn) | 12.4%
45 | COc1ccc(C(c2c(C)[nH]n(C(N)=S)c2=O)C(C#N)C#N)cc1 (stereo not drawn) | 28%
46 | CCCc1[nH][nH]c(=O)c1C(c1ccc(Br)cc1)C(C#N)C#N (stereo not drawn) | -1.4%
47 | Cc1[nH]n(-c2ccccc2)c(=O)c1-c1ccc(Cl)cc1 | -1.62%
48 | CCCc1[nH][nH]c(=O)c1C(c1ccc(Cl)cc1)C(C#N)C#N (stereo not drawn) | -8.33%
